# About 10,000 (2.8%) of roughly 360,000 compounds were called active. About 4% were inconclusive and are not listed. Only a selection was taken, and actives are over-represented in it overall. Unmarked numbers belong to inactive results. Calls follow the shape of the dose curve; as a rule, active = well fitted inhibition curve with a large enough effect; inconclusive = small, poorly fitted or top-dose-only effect; inactive = flat fitted curve, though single readings scatter.
# Molecular target: Serine/threonine-protein kinase PLK1 (Homo sapiens) (UniProt P53350)
# Test: qHTS for Inhibitors of PLK1-PDB (polo-like kinase 1 - polo-box domain): Primary Screen; also: nearly all actives have a fitted effect of over 65% in size; as to max response, negative = inhibition: series mostly up to about 57 µM
# Details: Plk1 PBD binding of FITC phosphopeptide, fluorescence polarization
# % is scaled to controls: 0 for no effect and ±100 for the full control effect; potency is read from the fitted curve at half-maximal effect.
# Chain of Serine/threonine-protein kinase PLK1 (Homo sapiens) (P53350 whole entry, looked up, the tested form may be a part): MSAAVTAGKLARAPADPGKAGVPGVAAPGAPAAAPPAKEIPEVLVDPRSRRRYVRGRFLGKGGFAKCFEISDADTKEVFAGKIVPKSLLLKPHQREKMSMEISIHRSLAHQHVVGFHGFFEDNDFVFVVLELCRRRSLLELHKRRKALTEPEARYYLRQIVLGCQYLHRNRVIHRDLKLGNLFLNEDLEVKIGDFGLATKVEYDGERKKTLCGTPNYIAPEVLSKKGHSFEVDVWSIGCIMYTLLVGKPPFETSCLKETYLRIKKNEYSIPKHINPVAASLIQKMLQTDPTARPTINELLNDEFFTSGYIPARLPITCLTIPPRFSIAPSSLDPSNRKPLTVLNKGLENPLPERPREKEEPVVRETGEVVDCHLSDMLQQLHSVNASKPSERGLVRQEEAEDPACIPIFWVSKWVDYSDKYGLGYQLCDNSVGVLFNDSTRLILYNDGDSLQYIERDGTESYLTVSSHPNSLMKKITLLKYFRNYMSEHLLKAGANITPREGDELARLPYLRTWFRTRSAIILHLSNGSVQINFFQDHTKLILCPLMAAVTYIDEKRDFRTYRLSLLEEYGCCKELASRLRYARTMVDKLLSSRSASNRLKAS
SMILES,"max response, negative = inhibition [%]",Potency
O=C(c1ccccc1Oc1ccccc1)N1CCN(c2ccc(F)cc2)CC1,,26.7 µM (active)
CCCCC[C@@H]1C=C(C(=O)OCC)[C@H](c2ccccc2)N1S(=O)(=O)c1ccc(C)cc1,-0.281,
Cc1ccc(S(=O)(=O)N(CCc2ccccc2)c2ccc3c(c2)C2CC3CCN2C(=O)OCc2ccccc2)cc1 (stereo unspecified),-9.82,
O=C(NCc1ccccn1)[C@@H]1CCCN1C(=O)[C@@H]1CCCN1C(=O)c1ccccc1,-3.01,
O=C(c1cc(-c2ccc(F)cc2)on1)N1CCN(c2ccc(F)cc2)CC1,,26.7 µM (active)
CCCc1cc(=O)oc2c(C)c(OCC(=O)NCc3ccccn3)ccc12,0.145,
CCOc1ccc(Cn2c(SCCCCC#N)nc3c2c(=O)n(C)c(=O)n3C)cc1OCC,,18.9 µM (active)
CN1CCN(CCCCOc2ccccc2-c2ccccc2)CC1,-11.3,
CCN(C(=O)COC(=O)c1sccc1C)c1c(N)n(Cc2ccccc2)c(=O)[nH]c1=O,-3.78,
COc1ccccc1NC(=O)C1=C(C)NC(=O)NC1c1ccc(C)s1 (stereo unspecified),-4.66,
Cc1cc(NC(=O)Nc2ccccc2[N+](=O)[O-])no1,,10.6 µM (active)
Cc1ccc(S(=O)(=O)N2[C@@H](c3cccc(Cl)c3)C(C(=O)O)=CC[C@H]2c2ccc(Cl)c(Cl)c2)cc1,,21.2 µM (active)
Cc1cccc(CN2CCN(C3CN(Cc4cn(Cc5cc(C)cc(C)c5)nn4)S(=O)(=O)C3)CC2)c1 (stereo unspecified),-3.6,
Nc1[nH]c(C(=O)c2ccccc2)c(-c2ccncc2)c1C(=O)NCc1cccc2ccccc12,-5.24,
Cc1ccc(C(=O)NCC(=O)NC2CC2)cc1,-13.7,
O=C1NC[C@H](CCCCN2CCN(CCc3ccccc3)C(=O)C2=O)N(CC2CCCCC2)C1=O,-4.62,
O=C(C=CC(=O)Nc1ccc(F)cc1F)Nc1ccc(F)cc1F,0.443,
CCOC(=O)C1CCCN(C(=O)c2cc(-c3cccs3)oc2C)CC1 (stereo unspecified),-3.67,
CCCCC[C@@H]1C=C(C(=O)O)[C@H](c2ccc(C#N)cc2)N1S(=O)(=O)c1ccc(C)cc1,-5.69,
CCOc1ccc(Cl)cc1-c1cc(C(=O)NCc2cccs2)[nH]n1,-0.638,
Cc1cc(C)n2nc(SCC(=O)NC(=O)NCc3ccco3)nc2n1,,16.8 µM (active)
CN(C)C1CN(Cc2cn(Cc3ccccc3)nn2)S(=O)(=O)C1 (stereo unspecified),-9.56,

SMILES,"max response, negative = inhibition [%]",Potency
CN1CCN(c2ccc3c(c2)OC[C@H](Cc2ccccc2)NS3(=O)=O)CC1,0.181,
COC(=O)c1nc(NC(=O)c2ccccc2)n[nH]1,,26.7 µM (active)
Cc1cc(NC(=O)CSc2nnc(-c3ccco3)n2N)no1,-3.98,
CCc1ccccc1NC(=O)CN1CCN(C(=O)c2cc(C3CC3)nn2-c2ccccc2)CC1,7.48,
OCC1OC(n2cnc3c(N4CCCC4)ncnc32)C(O)C1O (stereo unspecified),-0.393,
CC(C)C[C@H]1CNC(=O)C(=O)N1C[C@H]1CCCN1C[C@H](Cc1ccc(O)cc1)N1C[C@H](CC(C)C)N(CC2CCCCCC2)C(=O)C1=O,-0.278,
Cc1ccc(NC(=O)C(=O)NCC2CCN(C(=O)c3cccc([N+](=O)[O-])c3)CC2)cc1,,29.9 µM (active)
C[C@H](NC(=O)[C@@H]1CCCN1C(=O)[C@@H]1CCCN1C(=O)c1ccccc1)c1ccccc1,-0.0066,
O=C1Oc2ccccc2C(=O)/C1=C/c1ccccc1O,,2.67 µM (active)
O=S1(=O)CCN(C2CCCCCCCCCCC2)CC1,-0.289,
COc1ccc(CN2C[C@H]3CON(C)[C@H]3C[C@H]2c2ccc(-c3cccc(F)c3)cc2)cc1,5.3,
COC(=O)c1ccc2nc(-c3ccc(OC)c(OC)c3)c(Cc3ccccc3)n2c1,-13.8,
N#Cc1c(C(F)(F)F)cc(-c2ccccc2)nc1SCC(=O)N1CCOCC1,-6.59,
O=C1OCCOC2CCCc3oc(-c4ccccc4)c1c32 (stereo unspecified),-1.47,
O=C(Oc1ccc(Br)cc1C(=S)N1CCOCC1)c1cccc([N+](=O)[O-])c1,,11.9 µM (active)
COc1cc(/C=C(\C#N)C(=O)Nc2ccc3ccccc3c2)c([N+](=O)[O-])cc1OC,-1.73,
Cc1ccc(-n2c(C)cc(C(=O)CN3C(=O)C(=O)N(C4CCCC4)C3=O)c2C)cc1,,26.7 µM (active)
COc1cccc(NC(=O)c2nn(C34CC5CC(CC(C5)C3)C4)cc2[N+](=O)[O-])c1,1.45,
Cc1cc(C(=O)CC#N)c(C)n1CC(F)(F)F,-1.11,
COc1ccc(CNC(=O)C(C)NCc2ccccc2Cl)cc1 (stereo unspecified),5.25,
CCOC(=O)C1(C)NC(c2ccco2)C2C(=O)N(c3ccccc3)C(=O)C21 (stereo unspecified),-2.81,
CCCNC(=O)c1c(Cl)cnn1-c1ccc(C)cc1,-6.94,

SMILES,"max response, negative = inhibition [%]",Potency
Cc1ccc(C)c(C(O)c2ncc(-c3cccc4ccccc34)[nH]2)c1 (stereo unspecified),-3.49,
Cc1ccc(CN(C)C[C@@H]2OCc3cnnn3CCCC(=O)N([C@@H](C)CO)C[C@H]2C)cc1,-4.71,
O=C(C1CCN(S(=O)(=O)c2cnc[nH]2)CC1)N1CCN(Cc2ccc3c(c2)OCO3)CC1,,2.99 µM (active)
Cc1[nH]c2ccccc2c1C(=O)CN1CC(C)CC(C)C1 (stereo unspecified),-9.93,
CC(C)Sc1ncnc2c1cnn2-c1ccccc1,2.81,
Cc1ccccc1NC(=O)CCOc1ccccc1,-11.8,
Cc1cccc(CNC(=O)c2sc(=O)n(Cc3ccccc3C)c2C)c1,-6.16,
COCCNC(=O)C1C(=O)Nc2ccccc2C(=O)N1c1ccc2c(c1)OCCO2 (stereo unspecified),-3.12,
O=C1CCC(=O)N1CCC(=O)N(C(=O)NC1CCCCC1)C1CCCCC1,-3.92,
CCCOc1ccc(Cn2c(O)cc(=O)[nH]c2=O)cc1,-26.3,
COc1cc(C(=O)CCc2ccc3c(c2)OCO3)cc(OC)c1OC,-9.68,
NC(=O)C1(C(N)=O)OC1c1ccc(Cl)cc1Cl (stereo unspecified),,16.8 µM (active)
CCOC(=O)c1ccn(S(=O)(=O)c2ccc(C)cc2)c1-c1ccccc1,-3.65,
COc1ccc(-c2ccc(CN3C(C(C)C)C(=O)N(Cc4cn(CC5CCCCC5)nn4)CCS3(=O)=O)cc2)cn1 (stereo unspecified),-14.8,
COc1cccc(/C=C2\SC(=S)N(CCCC(=O)N3CCOCC3)C2=O)c1,-2.08,
CNS(=O)(=O)c1ccc2c(c1)[nH]c(=S)n2C,-13.6,
CCOC(=O)c1c(Cc2ccc(Cl)cc2)c[nH]c1C,-3.47,
CC(c1ccco1)N(C(=O)Nc1ccccc1)C1CCCCC1 (stereo unspecified),-2.64,
Cc1ccc(-n2nc3c(=O)n(C(C)C(=O)NCc4ccc5c(c4)OCO5)nc(C)c3c2C)cc1 (stereo unspecified),-18.3,
Cc1ccc(C(O)c2ncc(-c3ccccc3F)[nH]2)cc1F (stereo unspecified),-7.55,
COc1ccc(Nc2nc(-c3cccnc3)nc3ccccc23)cn1,,21.2 µM (active)
CCN(CC)C(=O)C1=C(C)N(Cc2ccc(F)cc2)C(=O)C(CC(=O)NC2CCCC2)C1 (stereo unspecified),3.61,

SMILES,"max response, negative = inhibition [%]",Potency
CC(=O)c1c(C)c[nH]c1C,,3.36 µM (active)
Cc1ccccc1S(=O)(=O)NC(=O)C1(C)CCN1C(=O)C1(c2ccc(Cl)cc2)CC1 (stereo unspecified),3.44,
COc1ccc2cc(C3=CC(=O)C[C@H](c4ccc5c(c4)OCO5)C3)ccc2c1,4.54,
CC(=O)O[C@H]1c2ccccc2-c2ccccc2[C@@H]1OC(C)=O,1.29,
COc1ccc(-n2nc(C(=O)NCC(=O)N3CCCCCC3)c3ccccc3c2=O)cc1Cl,4.93,
Cc1nc2c(OCc3ccc(Cl)cc3)cccn2c1N(C)Cc1cccs1,-7.96,
O=C(Nc1cccc(Cc2ccccc2)c1)Nc1ccc2nc([C@@H]3O[C@H](CO)[C@@H](O)[C@H](O)[C@H]3O)[nH]c2c1,-5.78,
C[C@H]1COc2cc(N3CCSCC3)ccc2S(=O)(=O)N1,-1.34,
CCc1ccc([C@@H]2CC(=O)[C@@H]3CN(S(=O)(=O)c4ccc(C)cc4)[C@H](c4ccc(Cl)cc4)C[C@@H]3N2S(=O)(=O)c2ccc(C)cc2)cc1,3.16,
O=C(NNc1cc(Cl)ccc1Cl)c1cccnc1Cl,7.67,
CSc1nccc(NC(=O)c2ccc(C(C)(C)C)cc2)n1,-8.27,
CCCNC(=O)C1(C)CCN(C(=O)c2ccccc2OC(F)(F)F)C1 (stereo unspecified),1.6,
C=CCn1c(=S)[nH]c2scc(-c3ccco3)c2c1=O,,26.7 µM (active)
COc1ccc(OC)c(-n2c(=S)[nH]c3cc(C(=O)N4CCCCC4)ccc3c2=O)c1,2.08,
CCOC(=O)CSc1ncc(-c2cccc(Cl)c2)cn1,-7.44,
Cc1ccc(NC(=O)O/N=C/c2cccc([N+](=O)[O-])c2)cc1,-16.5,
COc1ccc(-c2cc(NC=O)c3ncc(-c4cc(OC)c(OC)c(OC)c4)n3c2)c(OC)c1,-18.1,
C=CCC(NC(=O)Cc1ccccc1)C(=O)NCCC (stereo unspecified),-11.6,
Cc1ccc2nc(SCc3nnc(-c4ccccc4[N+](=O)[O-])o3)c(C#N)cc2c1,-9,
CCOC(=O)[C@]12CCCC=C1N(CCC1=CCCCC1)C(=O)[C@H](CC(=O)N1CCOCC1)C2,-15.5,

# — PubChem BioAssay AID720504 (National Center for Advancing Translational Sciences (NCATS), 2013)
